In ChEMBL document CHEMBL3988442, “University of Dundee, Small-Polar-MMV Screening Library” (2021) one finds Percent Effect data, which are given here for five compounds.

Holding throughout (design): scale not given: direction of the effect not stated beside the values
In test [1] the target is Protein translocase subunit SecA (Escherichia coli (strain K12)) (UniProt P10408). Kind of test: Assay to Identify E. coli SecA ATPase Inhibitors. Type of test: functional. To be noted: 30 µM.
The target of test [2] is T1, Ubiquitin-activating enzyme e1, putative (Leishmania donovani (strain BPK282A1)) (UniProt E9BSI1).
T1 sequence (whole entry): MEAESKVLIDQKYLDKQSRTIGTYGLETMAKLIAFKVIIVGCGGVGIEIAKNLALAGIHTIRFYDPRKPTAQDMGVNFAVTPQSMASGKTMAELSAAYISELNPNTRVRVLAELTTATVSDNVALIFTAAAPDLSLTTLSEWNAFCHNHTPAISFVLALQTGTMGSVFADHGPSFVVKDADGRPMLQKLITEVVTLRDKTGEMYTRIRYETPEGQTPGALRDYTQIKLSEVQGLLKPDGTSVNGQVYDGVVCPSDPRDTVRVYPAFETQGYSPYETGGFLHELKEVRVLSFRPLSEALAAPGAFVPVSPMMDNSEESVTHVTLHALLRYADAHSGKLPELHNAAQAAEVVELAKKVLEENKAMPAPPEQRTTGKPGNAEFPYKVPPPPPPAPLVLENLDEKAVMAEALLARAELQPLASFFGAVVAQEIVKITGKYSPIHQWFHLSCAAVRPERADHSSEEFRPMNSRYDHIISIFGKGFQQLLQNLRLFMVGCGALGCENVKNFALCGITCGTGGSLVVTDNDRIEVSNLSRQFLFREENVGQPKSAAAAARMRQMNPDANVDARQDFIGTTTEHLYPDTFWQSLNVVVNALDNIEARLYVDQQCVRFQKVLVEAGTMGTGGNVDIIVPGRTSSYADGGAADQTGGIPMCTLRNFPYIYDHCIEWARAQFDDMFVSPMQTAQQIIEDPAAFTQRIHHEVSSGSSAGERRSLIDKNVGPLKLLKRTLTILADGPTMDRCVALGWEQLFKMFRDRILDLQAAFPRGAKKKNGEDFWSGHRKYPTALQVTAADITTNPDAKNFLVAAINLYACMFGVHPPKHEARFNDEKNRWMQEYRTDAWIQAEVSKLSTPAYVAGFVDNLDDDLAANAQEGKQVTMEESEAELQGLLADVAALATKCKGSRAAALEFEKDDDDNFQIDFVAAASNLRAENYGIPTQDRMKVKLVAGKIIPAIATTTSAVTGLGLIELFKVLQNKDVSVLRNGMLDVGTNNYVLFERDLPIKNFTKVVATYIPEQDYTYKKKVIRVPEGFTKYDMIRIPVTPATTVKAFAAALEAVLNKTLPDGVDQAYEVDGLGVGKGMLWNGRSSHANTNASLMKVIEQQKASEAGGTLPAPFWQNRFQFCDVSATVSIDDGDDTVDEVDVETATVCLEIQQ
The test can be described thus: Leishmania donovani Ubiquitin Activating Enzyme (LdE1). Type of test: functional. The note with it: 30 µM.

Test [3] addresses T2, Aspartate--tRNA(Asp/Asn) ligase (Mycobacterium tuberculosis (strain ATCC 25618 / H37Rv)) (UniProt P9WFW3).
T2 sequence (whole entry): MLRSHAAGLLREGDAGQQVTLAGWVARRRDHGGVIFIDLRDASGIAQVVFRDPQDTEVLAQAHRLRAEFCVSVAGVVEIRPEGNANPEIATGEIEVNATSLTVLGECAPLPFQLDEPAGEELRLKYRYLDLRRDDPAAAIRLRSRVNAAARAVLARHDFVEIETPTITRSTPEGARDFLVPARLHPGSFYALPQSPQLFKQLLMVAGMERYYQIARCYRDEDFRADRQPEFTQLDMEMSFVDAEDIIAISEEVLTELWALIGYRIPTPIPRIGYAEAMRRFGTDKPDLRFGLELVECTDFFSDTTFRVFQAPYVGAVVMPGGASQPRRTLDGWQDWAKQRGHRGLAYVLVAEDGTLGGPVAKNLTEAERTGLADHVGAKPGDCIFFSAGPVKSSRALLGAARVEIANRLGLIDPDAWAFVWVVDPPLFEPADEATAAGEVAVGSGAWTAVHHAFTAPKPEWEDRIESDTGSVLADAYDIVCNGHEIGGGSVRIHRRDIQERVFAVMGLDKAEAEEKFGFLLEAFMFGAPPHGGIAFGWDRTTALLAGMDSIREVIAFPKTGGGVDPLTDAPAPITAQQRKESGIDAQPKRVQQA
Kind of test: Assay for Asp RNA synthetase-1 from Mycobacterium tuberculosis. Type of test: functional. The note with it: 30 µM.

Test [4] addresses AMP-activated protein kinase, AMPK (Homo sapiens) (UniProt P54646+O43741+P54619+Q9UGJ0+Q9Y478+Q13131+Q9UGI9). The test can be described thus: AMP-dependent Kinase enzyme assay. An in vitro enzyme assay that detects ADP turnover that is directly proportional to AMPK activity. This uses naive AMPK that is activated during the assay with MK-8722. Type of test: functional. The note with it: 30 µM.

In test [5] the target is Sialic acid-binding Ig-like lectin 9 (Homo sapiens) (UniProt Q9Y336). Kind of test: Hs-Siglec9 ALPHAscreen SOP 20170721. To be noted: 10 µM.
In the next test the test system is Trypanosoma cruzi. The test can be described thus: Trypanosoma cruzi phosphomannomutase and mannose-1-phosphate guanylyltransferase assay. It counts as functional. The note with it: 10 µM.
Test [6] concerns the target T3, Arginase-2, mitochondrial (Homo sapiens) (UniProt P78540).
T3 sequence (whole entry): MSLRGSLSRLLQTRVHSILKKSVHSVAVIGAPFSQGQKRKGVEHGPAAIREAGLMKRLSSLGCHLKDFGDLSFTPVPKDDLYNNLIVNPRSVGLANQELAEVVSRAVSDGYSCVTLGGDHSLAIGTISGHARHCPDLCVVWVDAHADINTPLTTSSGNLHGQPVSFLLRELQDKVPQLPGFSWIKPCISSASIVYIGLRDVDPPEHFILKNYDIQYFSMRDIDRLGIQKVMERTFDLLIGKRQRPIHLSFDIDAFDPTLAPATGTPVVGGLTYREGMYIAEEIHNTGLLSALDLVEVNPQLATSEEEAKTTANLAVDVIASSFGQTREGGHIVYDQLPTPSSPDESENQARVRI
Kind of test: in vitro enzyme assay to detect the production of urea directly proportional to the activity of Arginase II. Also: in the data most compounds retested in dose-response had high values. Type of test: functional. To be noted: 33.3 µM.

The target of test [7] is T4, Proteasome subunit beta (Trypanosoma cruzi) (UniProt O96673).
T4 sequence (whole entry): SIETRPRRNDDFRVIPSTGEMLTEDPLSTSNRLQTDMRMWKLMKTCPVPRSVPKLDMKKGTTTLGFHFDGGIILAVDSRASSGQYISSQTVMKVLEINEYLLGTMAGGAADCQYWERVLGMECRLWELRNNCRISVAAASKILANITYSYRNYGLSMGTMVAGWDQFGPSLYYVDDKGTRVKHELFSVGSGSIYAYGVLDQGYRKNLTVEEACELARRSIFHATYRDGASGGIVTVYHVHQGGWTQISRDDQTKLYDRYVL
The test can be described thus: Trypanosoma cruzi proteasome chymotrypsin-like activity (TcProtChymo) assay. Also: in the data most compounds retested in dose-response had high values. Type of test: functional. The note with it: 9.37 µM.

For another test, the species on record is Homo sapiens. The test can be described thus: To identify inhibition of the IFN signalling (Jak-Stat) pathway via expression of an eGFP reporter gene under the control of an IFN-stimulated response element (ISRE) containing MxA promoter. It counts as functional. To be noted: 30 µM. Background: In a reporter assay the amount or activity of a reporter protein is the signal.

In test [8] the target is Shiga toxin 2 (Escherichia coli O157:H7) (UniProt P09385+P09386). The test can be described thus: E. coli 0.157:H7 Shiga Toxin SOP - stx2 screening assay. Type of test: functional. To be noted: 30 µM.
Test [9] has as its target T5, Tyrosyl-tRNA synthetase, putative (Trypanosoma cruzi (strain CL Brener)) (UniProt Q4DSP6).
T5 sequence (whole entry): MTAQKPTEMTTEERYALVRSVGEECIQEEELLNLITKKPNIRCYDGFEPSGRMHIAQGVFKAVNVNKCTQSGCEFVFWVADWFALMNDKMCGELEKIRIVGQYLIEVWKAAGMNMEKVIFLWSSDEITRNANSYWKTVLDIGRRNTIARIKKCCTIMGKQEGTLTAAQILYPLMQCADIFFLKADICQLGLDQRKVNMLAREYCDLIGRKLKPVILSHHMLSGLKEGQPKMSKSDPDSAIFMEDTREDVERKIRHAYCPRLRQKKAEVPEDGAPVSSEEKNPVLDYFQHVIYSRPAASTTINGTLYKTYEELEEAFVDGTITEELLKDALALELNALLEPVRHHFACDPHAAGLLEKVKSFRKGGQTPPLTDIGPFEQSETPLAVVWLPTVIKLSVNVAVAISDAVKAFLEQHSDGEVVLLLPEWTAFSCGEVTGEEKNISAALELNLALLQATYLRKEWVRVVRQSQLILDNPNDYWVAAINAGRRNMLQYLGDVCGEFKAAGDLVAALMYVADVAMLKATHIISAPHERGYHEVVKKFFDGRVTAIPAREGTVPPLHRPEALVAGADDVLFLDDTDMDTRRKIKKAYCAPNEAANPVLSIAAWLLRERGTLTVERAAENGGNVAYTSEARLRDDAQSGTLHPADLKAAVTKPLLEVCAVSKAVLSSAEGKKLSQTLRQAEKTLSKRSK
The test can be described thus: Trypanosoma cruzi tyrosyl tRNA synthetase (TcYRS) _High Tyrosine SOP. Also: in the data most compounds retested in dose-response had high values. To be noted: 30 µM. Type of test: functional.

Test [10] addresses T5, Tyrosyl-tRNA synthetase, putative (Trypanosoma cruzi (strain CL Brener)). The test can be described thus: Trypanosoma cruzi tyrosyl tRNA synthetase (TcYRS) SOP. Type of test: functional. To be noted: 30 µM.
For test [11], the target named is Chromo domain-containing protein 1 (Saccharomyces cerevisiae (strain ATCC 204508 / S288c) (Baker's yeast)) (UniProt P32657). The test can be described thus: ScCHD-1 Enzyme Inhibition Assay. Also: in the data most compounds retested in dose-response had high values. Type of test: functional. To be noted: 30 µM.

For some assays here: Potency and affinity values are given separately.

Chain of Protein translocase subunit SecA (Escherichia coli (strain K12)) (P10408 whole entry): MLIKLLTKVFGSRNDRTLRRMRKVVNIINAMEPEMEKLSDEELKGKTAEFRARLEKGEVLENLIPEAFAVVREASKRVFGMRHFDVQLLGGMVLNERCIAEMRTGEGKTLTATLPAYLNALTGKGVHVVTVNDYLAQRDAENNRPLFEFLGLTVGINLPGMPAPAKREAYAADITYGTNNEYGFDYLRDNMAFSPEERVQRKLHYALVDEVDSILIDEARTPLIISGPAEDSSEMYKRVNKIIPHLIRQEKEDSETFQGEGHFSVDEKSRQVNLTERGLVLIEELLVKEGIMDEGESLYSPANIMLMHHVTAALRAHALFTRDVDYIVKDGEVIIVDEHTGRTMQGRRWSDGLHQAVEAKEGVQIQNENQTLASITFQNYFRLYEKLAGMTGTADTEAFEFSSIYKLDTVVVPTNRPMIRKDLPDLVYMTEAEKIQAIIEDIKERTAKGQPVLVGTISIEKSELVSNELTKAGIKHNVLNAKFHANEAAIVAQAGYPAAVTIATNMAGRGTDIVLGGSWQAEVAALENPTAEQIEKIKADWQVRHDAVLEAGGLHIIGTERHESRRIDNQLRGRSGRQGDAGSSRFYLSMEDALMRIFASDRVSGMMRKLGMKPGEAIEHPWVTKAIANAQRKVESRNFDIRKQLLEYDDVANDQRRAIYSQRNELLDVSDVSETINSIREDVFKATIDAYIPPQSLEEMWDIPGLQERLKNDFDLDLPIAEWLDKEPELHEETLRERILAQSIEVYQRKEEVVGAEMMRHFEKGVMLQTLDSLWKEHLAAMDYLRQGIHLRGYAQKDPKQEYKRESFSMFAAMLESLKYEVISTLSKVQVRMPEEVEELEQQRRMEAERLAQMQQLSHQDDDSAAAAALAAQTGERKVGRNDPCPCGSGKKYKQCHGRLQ
Chain of Sialic acid-binding Ig-like lectin 9 (Homo sapiens) (Q9Y336 whole entry): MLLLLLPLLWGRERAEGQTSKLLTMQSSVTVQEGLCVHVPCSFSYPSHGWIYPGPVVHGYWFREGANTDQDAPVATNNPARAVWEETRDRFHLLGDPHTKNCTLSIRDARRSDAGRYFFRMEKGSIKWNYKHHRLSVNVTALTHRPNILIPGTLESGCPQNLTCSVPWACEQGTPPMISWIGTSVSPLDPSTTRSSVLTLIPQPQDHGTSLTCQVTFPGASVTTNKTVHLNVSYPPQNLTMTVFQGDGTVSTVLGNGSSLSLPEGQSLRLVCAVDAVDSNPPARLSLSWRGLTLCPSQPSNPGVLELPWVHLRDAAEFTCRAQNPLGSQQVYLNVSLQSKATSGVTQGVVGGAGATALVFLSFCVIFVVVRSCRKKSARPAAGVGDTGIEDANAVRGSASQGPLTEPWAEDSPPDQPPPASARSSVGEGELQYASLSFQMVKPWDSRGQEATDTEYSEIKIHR
Chain of Chromo domain-containing protein 1 (Saccharomyces cerevisiae (strain ATCC 204508 / S288c) (Baker's yeast)) (P32657 whole entry, the tested form may be a part): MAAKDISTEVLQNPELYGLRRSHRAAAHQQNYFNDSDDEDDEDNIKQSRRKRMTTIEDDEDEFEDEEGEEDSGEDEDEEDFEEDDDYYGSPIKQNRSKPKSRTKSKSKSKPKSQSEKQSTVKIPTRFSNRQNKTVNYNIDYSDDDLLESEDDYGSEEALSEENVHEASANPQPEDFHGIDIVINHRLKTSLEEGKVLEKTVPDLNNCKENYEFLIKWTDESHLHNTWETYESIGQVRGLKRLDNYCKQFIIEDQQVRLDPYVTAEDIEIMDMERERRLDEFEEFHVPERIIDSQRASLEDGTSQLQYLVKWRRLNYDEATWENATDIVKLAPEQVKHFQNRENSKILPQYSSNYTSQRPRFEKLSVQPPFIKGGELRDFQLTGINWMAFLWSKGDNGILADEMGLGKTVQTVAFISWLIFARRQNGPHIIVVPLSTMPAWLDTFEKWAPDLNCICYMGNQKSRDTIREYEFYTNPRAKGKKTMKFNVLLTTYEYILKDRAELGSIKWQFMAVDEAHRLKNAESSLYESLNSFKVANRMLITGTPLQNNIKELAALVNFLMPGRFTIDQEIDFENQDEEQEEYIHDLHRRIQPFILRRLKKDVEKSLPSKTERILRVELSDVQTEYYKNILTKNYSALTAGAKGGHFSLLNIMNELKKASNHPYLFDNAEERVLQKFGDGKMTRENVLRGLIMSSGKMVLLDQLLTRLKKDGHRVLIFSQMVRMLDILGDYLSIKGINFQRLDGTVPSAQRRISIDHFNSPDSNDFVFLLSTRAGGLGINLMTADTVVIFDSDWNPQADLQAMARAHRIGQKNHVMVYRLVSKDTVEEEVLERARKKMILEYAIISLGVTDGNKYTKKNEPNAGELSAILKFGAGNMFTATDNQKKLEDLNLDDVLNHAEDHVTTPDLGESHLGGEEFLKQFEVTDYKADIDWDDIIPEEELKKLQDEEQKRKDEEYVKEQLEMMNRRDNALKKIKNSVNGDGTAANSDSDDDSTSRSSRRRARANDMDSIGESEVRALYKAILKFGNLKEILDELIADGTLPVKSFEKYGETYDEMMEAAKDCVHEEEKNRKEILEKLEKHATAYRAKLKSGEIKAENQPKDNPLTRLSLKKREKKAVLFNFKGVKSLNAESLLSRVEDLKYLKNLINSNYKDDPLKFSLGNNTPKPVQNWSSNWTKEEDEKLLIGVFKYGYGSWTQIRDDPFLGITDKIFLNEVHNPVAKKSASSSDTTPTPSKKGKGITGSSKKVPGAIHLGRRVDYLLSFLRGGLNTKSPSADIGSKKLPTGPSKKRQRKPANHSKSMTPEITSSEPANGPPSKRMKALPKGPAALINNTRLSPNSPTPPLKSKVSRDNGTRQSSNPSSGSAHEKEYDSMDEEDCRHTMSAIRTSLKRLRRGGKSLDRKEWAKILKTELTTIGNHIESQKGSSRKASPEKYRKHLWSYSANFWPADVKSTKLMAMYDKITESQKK

Take `O[C@@]1(c2ccccn2)CC[C@H]2CN(Cc3cccc(Cl)c3Cl)C[C@H]21`: the Percent Effect is -3.54% in test [1]; 1.35% in [2]; -0.73% in test [3]; 14.3% in test [4]; -0.828% in test [5]; -3.95% in the test with Trypanosoma cruzi. Besides, the Percent Effect was -1.62% in test [6]; -0.468% in test [7]; 25.8% in the test filed under Homo sapiens; 23.9% in test [8]; 2.15% in test [9]; 6.49% in [10]. Moreover, in test [11], the Percent Effect is -8.09%.
Turning to `Cc1ccc(N2CCO[C@H]3CN(Cc4ccncc4)C[C@H]32)nn1`, the Percent Effect was -2.06% in [1]; 2.7% in test [2]; 2.28% in test [3]; 3.63% in test [4]; -2.84% in test [5]; -2.83% in the test with Trypanosoma cruzi. The Percent Effect in test [6] was 1.59%; in [7], 19.6%; in the test listed under Homo sapiens, 4.04%; in test [8], -5.64%; in test [9], 8.65%; in [10], 10.3%. For the same compound, in test [11], the Percent Effect was -5.13%.
In the case of `O=C(Cc1ccc(O)c(Cl)c1)N1CCN(CC2CC2)[C@@H]2CS(=O)(=O)C[C@@H]21`, the Percent Effect is -7.75% in [1]; -1.39% in test [2]; 4.65% in test [3]; -2.21% in [4]; 15.8% in test [5]; -1.46% in the test with Trypanosoma cruzi. In addition, the Percent Effect is 0% in test [6]; 7.54% in [7]; -5.81% in the test filed under Homo sapiens; -19.1% in test [8]; -2.1% in test [9]; -2.56% in [10]. Also, in [11], the Percent Effect was -1.95%.
With `O=C(c1cc(-n2cccc2)ccc1Cl)N1CCC2(CC1)OCCO2`, the Percent Effect in [1] is -3.83%; in test [2], 7.89%; in test [3], 3.38%; in test [4], 15.4%; in [5], -3.27%; with Trypanosoma cruzi it was -0.876%. The Percent Effect is -8.28% in test [6]; 15.8% in test [7]; 1.48% in the test listed under Homo sapiens; 8.93% in test [8]; 2.13% in test [9]; 10.4% in test [10]. Besides, the Percent Effect in [11] is -2.85%.
Turning to `c1ccc(CN2C[C@@H]3OCCN(c4ncccn4)[C@@H]3C2)nc1`, the Percent Effect was -3.31% in test [1]; 5.33% in test [2]; -0.456% in [3]; 12.4% in test [4]; 1.5% in test [5]; -4.53% in the test on Trypanosoma cruzi. Moreover, the Percent Effect in test [6] is -1.17%; in test [7], -2.73%; in the test listed under Homo sapiens it was 6.09%; in test [8], 1.03%; in test [9] it was 6.38%; in test [10], 8.97%. The Percent Effect in [11] is -1.36%.
